In all, about 220,000 compounds went through this assay and about 2,000 (0.91%) were called active. Inconclusive results (about 2%) are left out. A selection follows. Results with a measured potency or affinity are listed apart. Unmarked numbers belong to inactive results. Rule as the data show it: inconclusive = inhibition above about 80% without an active follow-up result; inactive = below that; test concentration not stated here.
assay: M. tuberculosis H37Rv growth inhibitors, H37Rv strain (AID 1626); details: hits give high values, concentration not given here;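 also: bacteria incubated seven days before Alamar blue readout; 0% = bacteria only wells and 100% = bacteria with antibiotic wells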

SMILES	inhibition [%]
CC(=O)c1cccc(NC(=O)c2ccc(N(Cc3ccc(C)cc3)S(C)(=O)=O)cc2)c1	1.69
Cc1ccc(/C=N/n2c(C)cc(C)c(C#N)c2=O)cc1	-12.6
O=C(NC1(C(F)(F)F)NC(=O)N(c2ccccc2F)C1=O)c1ccncc1 (stereo not given)	-15.1
Cc1nnc(N)s1	-5.97
CN(C)c1ccc(C(=O)NNC(=O)c2ccc(Cl)cc2)cc1	-8.45
O=C(Nc1nnc(-c2ccc(Cl)cc2)o1)c1ccc(N2C(=O)CCC2=O)cc1	8.01
O=C(CNc1cccc(C(F)(F)F)c1)N/N=C/c1cn(-c2ccccc2)nc1-c1ccccc1	8.35
CCOC(=O)CSc1nc(N)c2c3c(sc2n1)CCCC3	70.6
CC1CCc2c(sc3nc(SCC(=O)NCc4ccco4)nc(N)c23)C1 (stereo not given)	7.95
NC(=O)CSc1nc(N)c2c3c(sc2n1)CCCCC3	-1.55
CC(C)(C)C1CCc2c(sc3nc(SCC(=O)O)nc(N)c23)C1 (stereo not given)	-0.64
Cc1ccccc1NC(=O)CSc1nc(N)c2c3c(sc2n1)CSC(C)(C)C3	53.7
CNC(=O)CSc1nc(N)c2c3c(sc2n1)CCC3	9.76
CCOc1ccccc1C1C(C#N)=C(N)Oc2cc(N)ccc21 (stereo not given)	8.36
C=CCN1C(=O)C(C(C)CC)NC1=S (stereo not given)	-2.92
Cc1ccc(N=C2NC(=O)C(CC(=O)NCc3ccccc3)S2)cc1C (stereo not given)	-1.52
O=C(CCc1c[nH]c2ccccc12)Nc1ccc(S(=O)(=O)Nc2ncccn2)cc1	-2.28
CC1CC1C(=O)OCC(=O)Nc1cccc([N+](=O)[O-])c1 (stereo not given)	-1.97
CN1CCN(Cc2ccc(Sc3ccc(Cl)cc3)c([N+](=O)[O-])c2)CC1	18.9
Cc1ccc(Sc2ccc(CN3CCCC3)cc2[N+](=O)[O-])cc1	9.11
O=C(CN1CCOCC1)NNC(=S)Nc1ccc(Cl)cc1	4.8
Cc1ccc(SCC(=O)NC2CCS(=O)(=O)C2)cc1 (stereo not given)	4.3

SMILES	inhibition [%]
CCc1nc(N2CCN(Cc3ccc4c(c3)OCO4)CC2)c2oc3ccccc3c2n1	5.87
Cc1nc(Nc2ccc3c(c2)OCO3)c2oc3ccccc3c2n1	-15.2
CCc1nc(Nc2ccc3c(c2)OCCO3)c2oc3ccccc3c2n1	1.04
c1ccc2c(c1)oc1c(NCc3ccc4c(c3)OCO4)ncnc12	57.7
CC1Cc2ccccc2N1C(=O)c1cnc2ccccn2c1=O (stereo not given)	-5.12
COc1ccc2cc(C(=O)N3CCCCCC3)sc(=O)c2c1OC	-2.1
CCCCCC(=O)N1CC2(CC(c3cccc(NC(=O)CC(c4ccccc4)c4ccccc4)c3)=NO2)C[C@@H]1C(N)=O (stereo not given in full)	11.1
Cc1nc(CNS(=O)(=O)c2cccs2)cs1	5.2
Nc1ccc(/C=C/c2ccc3ncccc3c2)cc1	17.8
c1ccc2c(c1)ccc1ncccc12	-7.23
COc1cccc(-c2ccc(C#N)c(=O)[nH]2)c1	-3.44
O=C(Nc1cccc(O)c1)c1cccc(S(=O)(=O)N2CCCC2)c1	-5.4
C/C(=C\C(=O)c1cccnc1)Nc1ccc(O)cc1	-6.05
O=C(Nc1ccccc1O)c1ccccc1O	0.57
CC(=O)Nc1ccccc1O	-3.72
C/C(=C\C(=O)c1ccccc1)Nc1ccc(O)cc1	-1.7
COc1ccc(NC(=S)NC(C)c2ccncc2)cc1OC (stereo not given)	0.92
O=C(O/N=C(\c1ccccc1)c1ccccn1)c1cccc2ccccc12	4.72
CCN(CC(=O)NCc1cccs1)c1ccc(S(=O)(=O)N2CCN(C)CC2)cn1	-7.08
COc1ccc(-c2csc(/C(C#N)=C\c3ccc(OC)c([N+](=O)[O-])c3)n2)cc1	5.82
COc1ccc(-c2csc(/C(C#N)=C\c3ccc(O)c([N+](=O)[O-])c3)n2)cc1OC	73.4
COc1ccc(S(=O)(=O)N2CCCCC2)cc1NC(=O)c1cc(C)on1	-0.76

SMILES	inhibition [%]
CNC(=S)Nn1cnc2ccccc21	0.16
c1ccc(-c2ccc(-n3ccnc3)cc2)cc1	1.87
COc1ccc(-n2ccnc2)cc1	1.8
COc1ccc(OC)c(N2C(=O)CC(Cc3ccc(Cl)cc3)C2=O)c1 (stereo not given)	-4.41
Cc1nc2ccccc2c(=O)n1/N=C/C=C/c1ccccc1	-2.49
COc1ccc2c(c1)C1(Nc3ccccc3C(=O)N1c1ccccc1)C(=O)N2 (stereo not given)	-1.38
COc1cc2c(cc1OC)C1(NCC2)C(=O)Nc2ccccc21 (stereo not given)	0.79
COc1ccc(C(=O)C2CCCN(Cc3ccc4nonc4c3)C2)c(OC)c1 (stereo not given)	4.61
CC(C)NC(=O)NC(=O)CSc1ccccc1F	8.25
COc1ccc(-c2cn[nH]c2N)cc1	3.3
Nc1[nH]ncc1-c1ccccc1	48.5
O=C(NCc1cn2ccsc2n1)c1cccs1	2.94
O=C(COC(=O)c1cc(S(=O)(=O)N2CCOCC2)ccc1O)Nc1cc(S(=O)(=O)N2CCCC2)ccc1Cl	-7.64
Cc1cccnc1NC(=O)Nc1ccccc1	-2.38
Cc1ccc(C(=O)Nc2ccc3c(c2)CCC3)cc1	27.7
Cc1nc(NC(=O)c2ccc(F)cc2)sc1C(=O)Nc1ccc2c(c1)CCC2	10.8
O=C1CC2(CCCCCC2)Oc2ccc(Cl)cc21	-6.31
COc1cccc(-c2cc(C(=O)NCCN3CCOCC3)no2)c1	0.49
COc1ccc(NC(=S)NCCCN2CCOCC2)cc1	-0.5
CCCc1ccc(OCc2nc(-c3ccc(NC(=O)c4cccs4)cc3)no2)cc1	15.6
Cc1ccccc1OCc1nc(-c2ccc(NC(=O)c3ccco3)cc2)no1	19.3

Reference: PubChem BioAssay AID1626 (SRMLSC, 2009)
